PubChem BioAssay (NCATS)
Records with an inconclusive call do not appear. Unless noted, calls follow the shape of the dose curve; as a rule, active = well fitted curve in either direction with a large enough effect (not every such curve was filed as active); inconclusive = small, poorly fitted or top-dose-only effect, or another doubt; inactive = flat fitted curve, though single readings scatter.

Legend:
[1] = NFAT Signaling Pathway (AID 444); details: Jurkat NFAT-bla M1, carbachol, beta-lactamase ratio, 5 h; at 17.2 µM (top of the series) unless noted;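 also: carbachol stimulus at about its EC50 of 1 µM final; % is scaled to controls: 0 for no effect and ±100 for the full control effect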
How it was run: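 Read-out: CCF4 FRET ratio (460 nm/530 nm) after 1 h RT dye loading, used for %activity and AC50 from titration series. Cells: Jurkat NFAT-β-lactamase/M1 line, treated with compound plus 1 uM carbachol for 5 h, 37 °C.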

[2] = Stat Signaling Pathway (AID 446); details: ME-180 (cervical carcinoma) SIE beta-lactamase reporter, IL-6 stimulated, 5 h; at 17.2 µM (top of the series) unless noted;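 also: ME-180 cervical cancer cells given 40 pM IL-6 alongside compound; SIE-controlled beta-lactamase reporter measured as 460/530 nm FRET emission ratio; % is scaled to controls: 0 for no effect and ±100 for the full control effect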
How it was run: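 Normalization used AC90 stimulation (300 pM IL-6) and AC90 inhibition (125 nM pan-JAK inhibitor at 40 pM IL-6). The underlying signal is SIE-driven beta-lactamase in ME-180 cells after 5 h IL-6 exposure with compound.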

[3] = molecular target: Glucocorticoid receptor (Homo sapiens) (UniProt P04150); assay: GR-GFP Redistribution (AID 450;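 active = compounds whose dose series gives a full or clear partial fitted curve of increased nuclear translocation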; also: potency is read from the fitted curve at half-maximal effect)
Chain of Glucocorticoid receptor (Homo sapiens) (P04150 whole entry, looked up): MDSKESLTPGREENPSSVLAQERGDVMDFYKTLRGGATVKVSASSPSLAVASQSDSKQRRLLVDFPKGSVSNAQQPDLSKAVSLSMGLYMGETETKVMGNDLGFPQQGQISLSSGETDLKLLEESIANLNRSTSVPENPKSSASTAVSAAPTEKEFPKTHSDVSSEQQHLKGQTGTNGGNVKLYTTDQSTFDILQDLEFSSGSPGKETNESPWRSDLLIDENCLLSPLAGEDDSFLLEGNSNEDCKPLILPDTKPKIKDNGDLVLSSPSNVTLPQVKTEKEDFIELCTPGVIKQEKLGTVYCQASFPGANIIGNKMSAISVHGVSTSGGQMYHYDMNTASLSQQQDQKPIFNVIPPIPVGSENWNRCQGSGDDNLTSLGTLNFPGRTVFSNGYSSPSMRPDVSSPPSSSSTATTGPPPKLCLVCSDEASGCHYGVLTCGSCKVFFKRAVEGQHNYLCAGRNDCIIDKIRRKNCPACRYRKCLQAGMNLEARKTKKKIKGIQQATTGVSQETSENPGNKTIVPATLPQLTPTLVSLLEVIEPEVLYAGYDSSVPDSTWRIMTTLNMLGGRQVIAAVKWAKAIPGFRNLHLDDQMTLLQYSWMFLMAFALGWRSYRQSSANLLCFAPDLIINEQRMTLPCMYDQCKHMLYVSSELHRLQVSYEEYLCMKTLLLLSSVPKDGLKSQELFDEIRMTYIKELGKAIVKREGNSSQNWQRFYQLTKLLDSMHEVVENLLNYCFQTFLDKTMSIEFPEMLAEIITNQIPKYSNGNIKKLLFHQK

COC(=O)c1ccn(C(=O)c2ccc(Cl)cc2)n1
inactive: activity change, negative = inhibition [1] -8.81% | activity, negative = inhibition [2] -10.2% | Potency [3] > 20.6 µM

CCOC(=O)c1[nH]c2ccc(OC)cc2c1NC(=O)CN1CCN(c2ccccn2)CC1
inactive: activity change, negative = inhibition [1] -9.84% | activity, negative = inhibition [2] -2.44% | Potency [3] > 20.6 µM
